Laboratory results taken from PubChem BioAssay (NCI).
Compounds without any hit were thinned out: in the full panel of roughly 83,000, 20% have a hit.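 How to read the values: 0–100, growth inhibition (40 = 60% inhibited); 0, no net growth; -100 to 0, cell death (-40 = 40% of starting cells died; -100 = all dead).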 Values without a mark were called inactive. The source made the active and inactive calls. The calls were made as follows: active = growth percent below 10; inactive = the rest.

Key:
Test in all cases: NCI-60 one-dose screen, 48 h (100 = growth as untreated, 0 = no growth, -100 = all killed)
Conditions in all cases: 10 µM unless noted
[1] = test system: NCI-H23 lung
[2] = test system: NCI-H226 lung
[3] = test system: NCI-H322M lung
[4] = test system: HOP-62 NSCLC
[5] = test system: NCI-H460 lung
[6] = test system: HOP-92 NSCLC
[7] = test system: NCI-H522 lung
[8] = test system: A549/ATCC NSCLC
[9] = test system: 786-0 renal
[10] = test system: COLO 205 colon
[11] = test system: DU-145 prostate
[12] = test system: K-562 leukemia
[13] = test system: MALME-3M melanoma
[14] = test system: MDA-MB-231 breast
[15] = test system: SF-268 CNS
[16] = test system: SF-295 CNS
[17] = test system: SF-539 CNS
[18] = test system: UACC-257 melanoma
[19] = test system: M14 melanoma
[20] = test system: RXF 393 renal

SMILES | growth [1] | growth [2] | growth [3] [%] | growth [4] | growth [5] | growth [6] | growth [7] | growth [8] | growth [9] | growth [10] | growth [11] | growth [12] | growth [13] | growth [14] | growth [15] | growth [16] | growth [17] | growth [18] | growth [19] | growth [20]
O=C(c1cc(-c2ccc(Cl)cc2)nc2ccccc12)N1N=C(c2ccccc2)CC1c1cc(-c2ccccc2)nn1-c1ccccc1 (stereo unspecified) | 72.5% | 84.1% | 59.8 | 74% | 48.6% | 85% | 80.8% | 80% | 90% | 84.9% | 82.7% | 63.9% | 86.1% | 93.3% | 62.4% | 64.8% | 82.1% | 95.1% | 65.1% | 
COc1cc(/C=C/C(=O)N2CCC=CC2=O)cc(OC)c1OC | 62.3% | 109% | 84.3 | 82.8% | 76% | 28.9% | -68.2% (active) | 72.3% | 29.5% | 5.08% (active) | 43.5% |  | 10.5% | 45.9% | 85.1% | 94.1% | 29.6% | 66.4% | 55.7% | 9.03% (active)
N#Cc1c(N)nc2c(c1N)C(c1ccc(Cl)cc1)C1=C(CCCC1=O)N2c1sc2c(c1C#N)CCCC2 (stereo unspecified) | 91.2% | 89.2% | 83.5 | 80% | 97.3% | 62% | 84.3% | 90.1% | 80.1% | 96.2% | 99.7% | 74.2% | 90.7% | 75.4% | 89.5% | 101% | 96% | 92.6% | 90.3% | 60.6%
COc1ccc2c(c1)nnn1c3ncccc3c(N=O)c21 | -23.8% (active) | -57.7% (active) | 31 | -41.7% (active) | -70% (active) | -49.2% (active) | -85.7% (active) | 6.65% (active) | -63.1% (active) | -61% (active) | -56.1% (active) | -75% (active) | -8.37% (active) | -31.2% (active) | -50.4% (active) | 24.2% | -71.2% (active) | -10% (active) | -67.5% (active) | 
COc1ccc(-c2c(NC(=O)Nc3ccc(Cl)c(C(F)(F)F)c3)cnn2-c2ccc(S(N)(=O)=O)cc2)cc1 | 42.6% | 75.8% | 51 | 53.5% | 9.7% (active) | 0.848% (active) | 43.7% | 39.2% | 31.6% | 34.7% | 53.5% | 11.7% | 34.2% | 52.7% | 37.5% | 38.6% | 35.2% | 34.9% | 14.7% | 
Cc1cc(N2CCOCC2)nc(N(CCNc2ccnc3cc(Cl)ccc23)Cc2ccco2)n1 | 58% | 60.5% | 41.8 | 36.5% | 47.3% | 46.7% | 13.9% | 50.7% | 5.93% (active) | -4.11% (active) | 53.4% |  | 62.8% | 7.62% (active) | 71.8% | 6.25% (active) | -31.8% (active) | 49.8% | 39.5% | 10.6%
O=C(NC(=S)Nc1ccc(Cl)cc1)c1ccccc1 | 98.4% | 108% | 107 | 96.6% | 105% | 85.8% | 53% | 85.1% | 90.9% | 132% | 103% | 73.2% | 112% | 96.3% | 114% | 85.5% | 103% | 97% | 100% | 
Nc1ncnc2c1ncn2C1OC(COC(c2ccccc2)(c2ccccc2)c2ccccc2)C(O)C1O (stereo unspecified) | 89.8% | 92.1% | 96.5 | 95.2% | 25.9% | 86.6% | 97.4% | 94.3% | 99.1% | 99.4% | 73% | 82.3% | 95.5% | 84.5% | 100% | 48.1% | 103% | 108% | 101% | 
CCn1cc(/C=C2\Oc3cc(OCC#N)ccc3C2=O)c2cc(OC)ccc21 | 41.6% | 86.4% | 49.3 | 36.6% | 8.51% (active) | 71.2% | 56.7% | 41.1% | 38.3% | 8.22% (active) | 20.4% |  | 93.4% | 45.2% | 55.9% | 16.7% | 3.56% (active) | 65.1% | 22.8% | -11.3% (active)
COc1ccccc1C(OC(C)=O)OC(C)=O | 98.7% | 94% | 97.5 | 104% | 107% | 115% | 78% | 79.5% | 97.7% | 110% | 109% | 95.6% | 108% |  | 98.8% | 96.6% | 101% | 87.5% | 98.3% | 111%
NC(CSC(c1ccccc1)(c1ccccc1)c1ccc(F)cc1)C(=O)O (stereo unspecified) | 14.4% | 61.8% | 28.7 | -28.7% (active) | 2.02% (active) | -24.3% (active) | -59.1% (active) | 11.7% | -50.8% (active) | 5.57% (active) | -40.3% (active) | -4.92% (active) | 30.6% | -18.6% (active) | 24.4% | 0.119% (active) | -7.79% (active) | -15.2% (active) | -55.4% (active) | 
CC(C)CCC[C@@H](C)[C@H]1CC[C@H]2[C@@H]3CC=C4N(c5ccccc5)C(=O)CC[C@]4(C)[C@H]3CC[C@]12C | 97.2% | 99.2% | 98.3 | 98.8% | 111% | 60.2% | 94.1% | 97.4% | 93.9% | 97.9% | 103% | 103% | 97.8% | 111% | 99.3% | 99% | 101% | 105% | 96.1% | 103%
COc1ccc(C2CC(c3cc(Cl)c(C)cc3OC)=NN2c2ccc(S(N)(=O)=O)cc2)cc1OC (stereo unspecified) | 75.8% | 81.3% | 104 | 87.8% | 89.8% | 101% | 74.3% | 73.2% | 92.3% | 101% | 106% |  | 101% | 84.6% | 90.1% | 123% | 103% | 87.2% | 81.8% | 77.7%
Nc1nc(Cl)c2c(C(F)(F)F)cn(CC3CCNCC3)c2n1 | 47.5% | 111% | 100 | 103% | 103% | 57.9% | 5.07% (active) | 94.2% | 95.5% | 94% | 109% |  | 101% | 54.2% | 96.2% | 105% | 107% | 83.8% | 57.3% | 52.9%
C=C1C(=O)O[C@H]2[C@H]1CC/C(COC(=O)c1cccc3ccccc13)=C\CC[C@@]1(C)O[C@@H]21 | 0.789% (active) | -79.9% (active) | 36.8 | -45.7% (active) | 7.53% (active) | -67.9% (active) | -84.5% (active) | -55% (active) | -77.9% (active) | -70.7% (active) | -95.1% (active) |  | -74.5% (active) | -67.7% (active) | -66.4% (active) | 47.8% | -93.1% (active) | -13.9% (active) | -58.7% (active) | -89.6% (active)
COc1cc2ncnc(Oc3ccc(NC(=O)Nc4ccc(C5(C#N)CCCC5)cc4)c4ccccc34)c2cc1OC | 47.6% | 80.3% | 66.7 | 41.5% | 19.3% | -39.8% (active) | 37.8% | 25.6% | -40.7% (active) | 82.5% | 57.7% |  | 31.3% | 43.6% | 27% | 13.7% | 64.7% | 94.8% | 47.3% | 14.9%
